D1 ag: human D1 receptor agonism. P21728. HEK293 T-REx D1 cells, calcium flux, agonist mode. activation, % at 2 µM. actives 1% (n = 360,000). AID 504660; in the data active means activation above about 30%
Target sequence (P21728 whole entry, looked up): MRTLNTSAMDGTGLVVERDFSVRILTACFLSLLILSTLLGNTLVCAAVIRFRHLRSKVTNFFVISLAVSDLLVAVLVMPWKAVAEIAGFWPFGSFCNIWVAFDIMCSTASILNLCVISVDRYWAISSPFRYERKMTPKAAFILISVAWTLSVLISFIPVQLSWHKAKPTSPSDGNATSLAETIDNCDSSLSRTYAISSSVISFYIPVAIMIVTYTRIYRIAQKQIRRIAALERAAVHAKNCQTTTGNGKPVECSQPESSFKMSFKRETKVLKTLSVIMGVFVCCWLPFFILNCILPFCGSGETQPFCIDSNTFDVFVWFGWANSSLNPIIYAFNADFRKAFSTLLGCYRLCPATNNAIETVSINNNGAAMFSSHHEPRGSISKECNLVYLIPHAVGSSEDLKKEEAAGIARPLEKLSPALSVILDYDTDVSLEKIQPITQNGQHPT
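Tetracycline-induced HEK293 TREx D1 cells, force-coupled to calcium signalling, were dye-loaded with a no-wash calcium kit. Compound was pin-added after a 10 s baseline. Fluorescence was read kinetically at 1 cycle/s for 180 s, with calcium rises flagged as agonism.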
D1 PAM: human D1 dopamine receptor positive modulation; P21728; HEK293 TREx D1 cells, calcium flux, dopamine EC20 potentiation; potentiation, % at 10 µM; actives 0.036% (n = 360,000); AID 504651; in the data active means potentiation above about 30%
D3 antag: antagonists of human D3 dopamine receptor | P35462 | D3R cells, DiscoveRx beta-arrestin luminescence, antagonist mode; active compounds read low | max response, negative = inhibition, % | actives 2.5% (n = 360,000); in the data active means max response below about -50%; inconclusive means no clear call, values can overlap the other calls
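Cells expressing the human receptor were seeded at 1500 cells/well, incubated overnight at 37 degrees C in 5% CO2, then exposed to library compounds with dopamine controls for 90 minutes at 37 degrees C before luminescent detection.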
D1 antagonist: human D1 dopamine receptor antagonism; P21728; HEK293 TREx D1 cells, calcium flux, dopamine EC80; active compounds read low; activity change, negative = inhibition, % at 10 µM; actives 3.2% (n = 360,000); AID 504652; in the data active means activity change below about -30%
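Antagonism measured as reduced calcium response to an EC80 dopamine addition following 180 s compound pre-read; cells were inducible HEK293 Trex D1 plated overnight at 30 C, read kinetically at 1 cycle/sec.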
DRD3 agonist: D3 dopamine receptor (human) agonism; P35462; actives 0.58% (n = 410,000); D3R DiscoveRx beta-arrestin cells, luminescence, 90 min; max activation, %; AID 652048; in the data active means max activation above about 30%
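Cells at 1500/well, incubated overnight, then treated with pinned compounds (dopamine as control) for 90 min at 37 degrees C. DiscoveRx reagent added for 30 - 60 minutes at room temperature; luminescence read.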
ERG-DNA inh: blocks human ERG Ets domain binding to DNA. P11308. fluorescence polarization, His-ERG Ets domain / labelled DNA. Potency, µM (series often up to 76.9 µM), hits mostly inhibitors. actives 0.028% (n = 370,000). AID 624246; active means well fitted inhibition curve with a large enough effect in the polarisation, with a control signal flat; inconclusive means small, poorly fitted or top-dose-only effect, or effect the other way, or a change in a side signal; inactive means no such curve, though single readings can be large or run the other way; the % refers to the polarisation;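 further: polarization taken with two DNA probes labelled with fluorescein and Texas red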
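His-tagged ERG Ets domain (1 uM in the protein solution; 300mM KCl, 50mM Tris-HCl, 1mM EDTA, 1mM DTT, pH 7.5) received compound, then a probe mix of 5 nM fluorescein-DNA and 100nM Texas-615-DNA. Fluorescence polarization was read for both dyes.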
Hits are given with their value; i = inactive; ? = inconclusive; nt = not tested or not shown; ! = not active in a repeat. Shown are actives, neighbours in structure and some others; about 6.1% of the full set was active somewhere.

SMILES | D1 ag | D1 PAM | D3 antag | D1 antagonist | DRD3 agonist | ERG-DNA inh
Cc1cccc(NS(=O)(=O)c2ccc3c(c2)CC(C)N3C(=O)C2CCC2)c1C (stereo not given) | i | i | nt | -34 | i | i
CSCCC(N=CC1=C(O)CC(C)(C)CC1=O)C(=O)O (stereo not given) | i | i | i | i | i | i
CCCCCC(C)NC(=S)NC(=O)c1cc(S(=O)(=O)N2CCOCC2)ccc1C (stereo not given) | i | i | i | i | i | i
Cc1ccccc1NC(=S)N(CCCN1CCC(C)CC1)Cc1ccco1 | i | i | ? | i | i | i
CN(C)S(=O)(=O)Nc1ccc(Br)cc1F | i | i | i | i | i | i
CCOc1ccc(-c2nn(-c3ccccc3)cc2C2NC(=O)NC(C)=C2C(=O)OC(C)C)cc1 (stereo not given) | i | i | nt | i | i | i
Cc1ccc(-c2cnc(SCCNC(=O)c3ccco3)[nH]2)cc1 | i | i | i | i | i | i
CCCC(=O)Nc1ccc2c(c1)Cc1ccccc1-2 | i | i | i | -38.2 | i | i
Oc1c(C=Nc2ccccc2)sc2ccccc12 | i | i | i | i | i | i
Cc1ccc(-c2nc3ccc(C)cn3c2Cc2ccsc2)cc1 | nt | nt | i | nt | i | nt
Cc1cc(C)cc(OCC(=O)NNC(=S)NC(=O)C2CC2)c1 | i | i | i | i | i | i
O=C(NCCN1CCCC1)c1ccccc1Cl | i | i | i | i | i | i
COc1ccc(C(=O)OC(C(=O)c2ccccc2)c2ccccc2)cc1 (stereo not given) | i | i | i | -30.0 | i | i
O=C(CSc1nnnn1CCCO)Nc1ccc2c(c1)OCO2 | i | i | i | i | i | i
O=C(CN1c2cccc3cccc(c23)S1(=O)=O)N1CCCCC1 | nt | nt | i | nt | i | i
Cc1cccc2cc(CN(Cc3ccco3)C(=O)Nc3cccc(C#N)c3)c(Cl)nc12 | i | i | i | -55 | i | nt
CCCOc1ccc(C2=CC(=O)C[C@H](c3ccc(OC)cc3)C2)cc1 | i | i | i | i | 36 | i
Cc1cc(C(=O)COC(=O)c2ccc[nH]c2=O)c(C)n1C1CC1 | i | i | i | i | 32.9 | i
COc1ccc(Cn2cc(C(=O)O)c(=O)c3ccccc32)cc1 | i | i | i | i | i | i
COc1cccc(C2=CC(c3ccccc3)n3nnnc3N2)c1 (stereo not given) | nt | nt | i | nt | i | nt
CCn1nc(-c2ccccc2)c(-c2ccccc2)c(C(=O)Nc2ccccc2C#N)c1=O | i | i | nt | i | i | i
COc1ccc2nc3sc(C(=O)NCCCN4CCc5ccccc5C4)cc3cc2c1 | i | i | -88 | i | i | i
COc1ccc(C(=O)C[n+]2ccc3c(c2)nc(-c2ccccc2)n3C)cc1 | i | i | i | i | i | i
O=C(NCc1cc(C(F)(F)F)cc(C(F)(F)F)c1)C1CC(c2cccc([N+](=O)[O-])c2)=NO1 (stereo not given) | i | i | i | -54.4 | i | i
CC(C)(C)c1ccc(C(=O)NCC(=O)OCc2ccc([N+](=O)[O-])cc2)cc1 | i | i | i | -35 | i | i
SMILES | D1 ag | D1 PAM | D3 antag | D1 antagonist | DRD3 agonist | ERG-DNA inh
COc1ccc(Cl)cc1NC(=O)Nc1cn(C)nc1C | i | i | i | -61.2 | i | i
CCOC(=O)N1CCC(NC(=O)c2cc(COc3ccccc3SC)on2)CC1 | i | i | i | -33 | i | i
CCc1ccc(NC(=O)CSCc2nc(N)nc(Nc3ccccc3CC)n2)cc1 | i | i | i | -36 | i | nt
COc1ccc(C(=O)NCCS(=O)(=O)NCc2ccccc2OC)cc1 | i | i | i | i | i | i
COc1cc(/C=N/NC(=O)c2cc(-c3ccc4c(c3)OCO4)n[nH]2)ccc1O | i | i | i | i | 60.8 | ?
Cc1ccc(NC(=O)C2CC(=O)n3ncnc3N2)cc1 (stereo not given) | i | i | i | i | i | i
CCCOC(=O)Nc1nc2ccccc2o1 | i | i | i | i | i | i
Cc1ccc(NC(=O)Cn2nc(C(=O)Nc3ccc(C)cc3)ccc2=O)cc1 | i | i | i | i | i | i
COc1ccc(/C=C(\C#N)c2nc3ccccc3[nH]2)cc1O | i | i | i | i | i | i
CCOC(=O)/C(=C/C=C1\Sc2cc(OCC)c(OCC)cc2N1CC)C(C)=O | 216 | i | i | -30 | i | i
Cc1cc(C(=O)CSc2nn3c(=O)c(C(C)(C)C)nnc3s2)c(C)n1-c1ccc(F)cc1 | i | i | i | i | i | i
O=C(c1ccc(Cl)cc1)C1CCN(CC(=O)N2CCCCC2)CC1 | i | i | i | i | i | i
C[C@@H]1C[C@@H]2OC(=O)[C@]3(C)[C@H]2[C@@H](OC3(C)O)[C@]2(C)C(=O)C=C[C@H]12 (stereo not given in full) | i | i | -53 | -37 | i | i
COc1ccccc1C1CC(=O)NC(C)=C1C(=O)OC1CCCCCC1 (stereo not given) | i | i | nt | i | i | i
Cc1cccc(COC(=O)Nc2ccc(NC(=O)c3ccccc3Cl)cc2)c1 | i | i | i | -56.2 | i | i
CC(C)(C)OC(=O)NCC(=O)NNC(=O)c1cc2ccccc2[nH]1 | i | i | nt | -59 | nt | nt
Cc1ccc(S(=O)(=O)n2ccc(OC(=O)c3cccs3)n2)cc1 | 30 | i | i | i | i | i
CCNC(=S)NNC(=O)c1cc(-c2cc(C)ccc2C)nc2ccccc12 | i | i | i | -31.1 | i | i
O=C(CN1CCCCCC1)Nc1ccc(Br)cc1 | i | i | -114 | i | i | i
CCCN1C2CCCC1CC(NC(=O)c1ccc(C(C)(C)C)cc1)C2 (stereo not given) | i | i | i | i | i | i
CCN(CC)CC(=O)NCC1(c2ccccc2)CCCC1 | i | i | i | i | i | i
CS(=O)(=O)N(CC(=O)NCC1CCCO1)c1cccc(Cl)c1 (stereo not given) | i | i | i | i | i | i
Cc1c(C)c2cccnc2c2ncccc12 | i | i | -103 | i | i | i
O=C(Nc1ccc(OC(F)(F)F)cc1)C1CCCCN1S(=O)(=O)c1ccccc1 (stereo not given) | i | i | i | i | i | i
CC1CCc2c(sc3ncnc(N4CCOCC4)c23)C1 (stereo not given) | i | i | i | i | i | i
O=C(NCC1CCCO1)C(c1ccncc1)N(Cc1cccs1)C(=O)CN1C(=O)c2ccccc2S1(=O)=O (stereo not given) | 41.8 | i | i | i | i | i
O=C(/C=C/Nc1ccc(F)cc1)c1ccc(Oc2ncccn2)cc1 | i | i | i | -41 | i | i
COc1cn(CC(=O)Nc2ccc(C)cc2)c(CN2CCCCC2)cc1=O | i | i | nt | -46 | i | i
Cc1ccc(CNC(=O)C2CCC(=O)N(CCc3cccc(F)c3)C2)cc1 (stereo not given) | i | i | i | -42.9 | i | i
CCNC(=S)N(Cc1cc2cc(C)cc(C)c2[nH]c1=O)C1CCCC1 | i | i | i | -47 | i | i
